# Giardia FBPA inh: qHTS Assay for Inhibitors of Fructose-1,6-bisphosphate Aldolase from Giardia Lamblia; A8B2U2; purified Giardia FBPA; Potency, µM (top dose mostly 59.6 µM), for inactives: at the top dose activity, negative = inhibition, hits mostly inhibitors; 290,000 compounds, 0.71% hits; note: potency is the fitted concentration of half-maximal effect; % is set by controls: 0 for no effect and ±100 for the full control effect; nearly all actives have a fitted effect of over 55% in size
# Target sequence (A8B2U2 whole entry, looked up): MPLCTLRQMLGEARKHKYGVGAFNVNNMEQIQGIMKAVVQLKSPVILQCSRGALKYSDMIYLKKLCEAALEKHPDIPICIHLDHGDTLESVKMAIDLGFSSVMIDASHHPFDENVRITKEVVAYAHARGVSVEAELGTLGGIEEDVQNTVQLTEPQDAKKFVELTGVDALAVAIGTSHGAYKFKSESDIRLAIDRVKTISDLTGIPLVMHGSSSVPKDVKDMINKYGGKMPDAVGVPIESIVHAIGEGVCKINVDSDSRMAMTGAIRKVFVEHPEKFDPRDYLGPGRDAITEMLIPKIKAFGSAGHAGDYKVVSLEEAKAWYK
#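 Giardia FBPA (40 nM reagent) was preincubated 10 min at RT with compound (up to 57.5 uM final), then substrate plus GAPDH/TPI/NAD/arsenate coupling system with diaphorase/resazurin was added; resorufin fluorescence (525/598 nm) was read after 20 min.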
# CHX counter: Cycloheximide Counterscreen for Small Molecule Inhibitors of Shiga Toxin; cell reporter, cycloheximide protein synthesis inhibition counterscreen; max response, %; 300,000 compounds, 12% hits; in the data active = max response mostly above about 13%, no sharp cut-off; inactive = mostly below about 14%; note: read at 38.3 µM for the half of the compounds with a filed dose; 0% is about no effect
# NS1 inh: qHTS Assay for Inhibitors of Influenza NS1 Protein Function | Potency, µM (top dose mostly 46.1 µM), for the others: at the highest dose activity, positive = more growth | 270,000 compounds, 0.4% hits; calls by dose curve; note: potency is the fitted concentration of half-maximal effect; actives are rising curves; nearly all actives have a fitted effect of over 50% in size
#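 S. cerevisiae expressing influenza A NS1, grown in glucose, washed, then diluted 1:100 into pH 6.0 -URA galactose medium with 23 nl compound. Growth recovery read as OD600; NS1-free strain serves as control.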
# Pf growth 48h: Primary qHTS for delayed death inhibitors of the malarial parasite plastid, 48 hour incubation; 310,000 compounds, 5.9% hits; Potency, µM (top dose mostly 28.7 µM), without a hit: at the top dose activity change, negative = inhibition, actives largely listed as inhibitors; P. falciparum luciferase growth in erythrocytes, 48 h; AID 504832, 2011; note: potency is the fitted concentration of half-maximal effect; % is set by controls: 0 for no effect and ±100 for the full control effect
#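 Parasite viability was followed by luminescence of a genomically integrated firefly luciferase. Cultures held 0.1% parasitemia at 2% hematocrit (final), incubated under 5% CO2 at 37 C.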
# Shiga toxin inh: A qHTS for Small Molecule Inhibitors of Shiga Toxin | Vero cells, Shiga toxin protein synthesis inhibition reporter | inhibition, % at 38.7 µM | 290,000 compounds, 9.2% hits | AID 2315, 2010; in the data active = inhibition mostly above about 28%, no sharp cut-off; inactive = mostly below about 43%; note: 0% is about no effect
# Pf growth 96h: Primary qHTS for delayed death inhibitors of the malarial parasite plastid, 96 hour incubation; P. falciparum luciferase reporter growth, 96 h; Potency, µM (series often up to 28.7 µM), inactives show at the top dose activity change, negative = inhibition, hits mostly inhibitors; 320,000 compounds, 6.9% hits; note: potency is the fitted concentration of half-maximal effect; % is set by controls: 0 for no effect and ±100 for the full control effect
#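 Plates of compound plus infected erythrocytes (2% hematocrit, 0.05% parasitemia final) incubate 96 hours, 37 C, 5% CO2. Detection reagent added; reduced luminescence from the parasites' luciferase reporter flags inhibition.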
# Starred values were filed as active, the others as inactive; i = inactive; ? = inconclusive; nt = no result given; [ ] = dose if it differs, or a comment. In the library only some 21% were active in any assay of this set; here they are far more common. Unless noted, calls come from the whole dose curve; as a rule, active = well fitted curve in the direction sought with a large enough effect; inconclusive = small, poorly fitted or top-dose-only effect, or another doubt; inactive = no such curve, though single readings can be large; an effect the other way counts as inactive or inconclusive.
SMILES,Giardia FBPA inh,CHX counter,NS1 inh,Pf growth 48h,Shiga toxin inh,Pf growth 96h
Cc1ccc(CNC(=O)Nc2ccc(C)cc2)cc1,8.1%,22.1*,3.9%,52.0%[5.75 µM],60.7,49.9%
CC(C)(C)OC(=O)NC(CC(=O)OCc1ccccc1)C(=O)O (stereo not given),3.1%,-1.2,5.9%,-3.5%,-2.6,27.8%
CC(C)[C@H](NC(=O)[C@H]1N2C(=O)c3ccccc3C2SC1(C)C)C(=O)NCc1ccco1 (stereo not given in full),nt,-13.7,23.1%,?,-2.5,?
CCC(C)NC(=O)c1ccc(CNS(=O)(=O)c2ccc3c(c2)C(C)(C)C(=O)N3C)cc1 (stereo not given),6.6%,-2.5,-0.7%,0.3%,-3.7,9.28µM*
Cc1ccccc1NS(=O)(=O)c1ccc(NS(=O)(=O)c2cccs2)cc1,8.1%,2.1,14.5%,9.5%,-6.7,3.3%
O=C(Nc1nc2ccccc2[nH]1)C12CC3CC(CC(C3)C1)C2,0.3%,39.9*,-0.2%,?,63.2,nt
CCOC(=O)c1ccc(NC(=O)C2C3CCCCC32)cc1 (stereo not given),1.8%,42.8*,-10.9%,-22.4%,103.3*,-163.4%
Cn1c[n+](C)cc1-c1ccc(/C(N)=N/O)cc1,-8.7%,2.2,0.9%,?,9.0,4.65µM*
CCOC(=O)C1=C(C)NC(=O)NC1c1cn(-c2ccccc2)nc1-c1cccs1 (stereo not given),1.2%,-1.0,-59.1%,?,-9.6,?
COc1ccccc1N1CCN(C(=O)c2ccc(-c3ccccc3)cc2)CC1,-0.1%,20.4*,-60.5%,27.5%,34.1,54.0%
CC1CCCN(C(=O)C2CCN(S(=O)(=O)c3cccs3)CC2)C1 (stereo not given),nt,nt,nt,?,nt,3.7%
NS(=O)(=O)c1ccc(N/C=C/C(=O)c2ccc(Br)cc2)cc1,0.1%,61.4*,9.4%,114.7%,77.1*,-11.0%
Cc1[nH]nc2ncc(C(=O)c3cc(F)ccc3O)cc12,8.3%,0.6,-5.3%,nt,-10.4,?
COC(=O)c1ccc(COc2cccnc2[N+](=O)[O-])cc1,8.5%,24.2*,-18.7%,17.2%,35.2*,33.8%
Cc1onc(-c2ccccc2Cl)c1C(=O)NCC(=O)O,4.1%,-3.3,2.2%,2.3%,13.1,?
N#Cc1ccc(-c2ccc(OCC(=O)NCC(=O)Nc3ccc(F)c(F)c3F)cc2)cc1,11.1%,1.7,6.3%,5.1%,9.3,-1.6%
Fc1ccc(NC(=S)NCc2ccccc2)cc1,-5.6%,-1.2,26.2%,13.5%,11.3,14.7µM*
Cc1ccc2nc(SCc3ccc([N+](=O)[O-])cc3)[nH]c2c1,-23.4%,40.4*,-25.3%,?,73.2*,1.3%
CCC(=O)Oc1ccc2c(c1)CCC1C2CC[C@]2(C)C(OC(=O)CC)CCC12 (stereo not given in full),-9.9%,8.6,nt,nt,4.1,nt
O=C(N/N=C/c1sc(=O)n(-c2ccccc2)c1Cl)c1ccccc1,-2.9%,28.2*,14.8%,?,75.8*,2.33µM*
COC(=O)C/C=C\[C@@H](C)[C@@H](/C=N\OC[C@@H](O)COCc1ccco1)OC,4.7%[12.9 µM],nt,nt,nt,nt,nt
CC(=O)N=c1c(C#N)cc2c(=O)n3cccc(C)c3nc2n1CCCOC(C)C,2.3%,0.8,1.6%,?,-3.9,10.4µM*
O=C(N/N=C/c1c(O)n(Cc2ccco2)c(=O)[nH]c1=O)c1ccccc1,-1.1%,33.7*,-2.0%,22.4%,79.9,26.5%
C=C1N(c2cccc(Cl)c2)C(=O)OC1(C)C,-0.6%,0.9,2.6%,11.1%,2.4,?
COc1ccc(C(=O)N/N=C/c2ccc(OC)c(COc3ccccc3)c2)cc1,nt,10.6,10.0%,9.6%,10.5,?
SMILES,Giardia FBPA inh,CHX counter,NS1 inh,Pf growth 48h,Shiga toxin inh,Pf growth 96h
O=C(NCCc1ccccc1)C1CCCN(S(=O)(=O)c2cccnc2)C1 (stereo not given),13.6%,13.9,-3.6%,-4.0%,14.2,11.4%
CCc1nnc(NS(=O)(=O)c2ccc(NC(=S)NC(=O)/C=C/c3ccc(F)cc3)cc2)s1,-2.0%,-2.8,-20.4%,-2.3%,-10.2,10.4µM*
CNC(=S)N/N=C/c1ccccc1Cl,?,10.4,-2.2%,33.4%,-7.1,57.8%
COc1ccc(CN(C(=O)CSc2nnc(-c3c[nH]c4ccccc34)o2)c2ccc(F)cc2)cc1OC,-0.2%,40.6*,28.1%,4.15µM*,51.5*,?
Cc1ccc(CC(=O)NCCC(=O)O)cc1,-2.3%,-3.0,4.3%,24.2%,-9.6,18.6%
Cc1nn(C(=O)CCCC(=O)NCc2ccccc2)c2ccccc12,nt,2.5,1.0%,23.4%,-6.0,?
Cn1c(=Nc2ccc(N3CCOCC3)cc2)ccc2ccccc21,-1.2%,1.4,7.5%,-6.7%,-7.4,?
Cc1ncc(CO)c(/C=N/NC(=S)Nc2ccc(F)cc2)c1O,?,-0.8,11.0%,-101.6%,10.6,13.1µM*
O=c1c(-c2cccc(Cl)c2)nc2cncnc2n1C1CC1,5.6%,nt,nt,nt,nt,nt
CC(=O)Nc1ccc(N2C(=O)c3ccc(C(=O)Nc4nnc(SCc5ccc(F)cc5)s4)cc3C2=O)cc1,5.2%,-2.4,6.0%,9.6%,-5.5,12.3%
CO[C@H]1COC(=O)[C@H](C)COC(=O)[C@@H](OCc2ccccc2)/C=C\[C@@H]1C,0.1%[12.9 µM],nt,nt,nt,nt,nt
CCN1CCN(CC(=O)c2ccc(OC)cc2)CC1,-2.1%,2.2,nt,0.0%,14.3,28.4%
CCCC(C)C(=O)Nc1ccc(S(=O)(=O)N2CCCC2)cc1 (stereo not given),4.4%,-3.6,28.6%,-14.1%,2.3,?
Cc1[nH]n(-c2ccccc2)c(=O)c1-c1cccc(Cl)c1,-6.8%,1.6,-55.9%,1.65µM*,-16.9,1.47µM*
O=C(Nc1cccnc1)c1ccc(N2CCCC2)c([N+](=O)[O-])c1,-10.5%,28.7*,1.1%,-7.4%,47.5,-18.0%
O=C(Nc1cccc(F)c1)c1cccnc1,-2.7%,-2.8,-9.2%,-0.8%,-8.1,7.38µM*
COc1ccc(Cl)cc1NC(=O)CN(C)C(=O)CCSc1ccc(C)cc1,nt,nt,nt,11.7µM*,nt,11.7µM*
Cc1ccc(-c2csc(NC(=O)c3ccc(-c4ccccc4)cc3)n2)o1,-10.1%,48.3*,8.5%,?,96.0*,?
CCCNC(=O)COC(=O)/C(C#N)=C/c1cc(C)n(CCC)c1C,2.3%,7.5,nt,-12.7%,29.9,?
O=C(Nc1ccc2ccccc2n1)C1CCCCC1,0.0%,72.8*,0.5%,124.6%,52.8,235.9%
CCSc1nsc(NC(=O)Nc2ccccc2F)n1,-0.5%,32.6*,-7.3%,65.8%,29.9*,?

# Assay outcomes: PubChem BioAssay, National Center for Advancing Translational Sciences (NCATS)
